# KDM5B inhibitor = Primary screen for KDM5B Histone Demethylases FDH-coupled qHTS; KDM5B demethylase, FDH-coupled NADH fluorescence (FDH is formaldehyde dehydrogenase); AID 1347165, 2019; 2.6% of 220,000 active; Potency, µM (series often up to 57.7 µM), hits mostly inhibitors; Lysine-specific demethylase 5B (Homo sapiens), Q9UGL1; active means well fitted inhibition curve with a large enough effect; further: 0% is about no effect; nearly all actives have a fitted effect of over 70% in size
#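 Measured: NADH fluorescence change, 30 min, RT. System: KDM5BΔAP 200 nM final, H3K4me3 peptide, α-KG, Fe(II), ascorbate, NAD⁺ plus FDH, pH 7.5 HEPES. Compounds: titrated, 10 min pre-incubation with enzyme.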
# * = called active by the depositor; i = inactive. Shown is part of a subset that was picked to be rich in hits. Potency means the concentration at half of the fitted maximal effect.
SMILES,KDM5B inhibitor
COc1ccc(CN2CCC3(CC2)CC(=O)c2ccccc2O3)cc1,35.5µM*
COCCNC(=O)Cc1c[nH]c2ncc(-c3cccnc3)cc12,i
COCCCn1c(C)cnc1C1CCN(C(=O)C2(c3ccc(OC)cc3)CC2)C1 (configuration not stated),i
Cc1nc(N2CCCC2)cc(N2CCN(C(=O)c3ccccc3C(F)(F)F)CC2)n1,i
O=C(NCc1cccnc1)c1cc(-c2cnccc2Cl)c2cccn2n1,i
Cc1nnsc1C(=O)N[C@H]1CCN2C(=O)N(c3ccc(F)c(Cl)c3)C(=O)[C@@H]2C1,i
O=C(Nc1ccc(Br)cc1Cl)C12CC3CC(CC(C3)C1)C2,i
COc1ccc2nc(C[C@@H]3C[C@@H](C(C)C)[C@H](CN(Cc4ccccc4F)Cc4ccccc4F)C=C3C)[nH]c2c1,i
COc1ccc(S(=O)(=O)N2CCCCC2)cc1NC(=O)Cc1cccs1,i
CCN(CC)Cc1cc(-c2nc(C3CCOC3)no2)c(-c2ccccc2)o1 (configuration not stated),25.1µM*
Cc1cn2nc(C(=O)NCc3cccc(Cl)c3)cc2c(N2CCSCC2)n1,14.1µM*
Cc1ccsc1/C=C/C(=O)c1cc2ccccc2o1,i
Cc1cn2nnc(C(=O)NCc3ccc(OC(C)C)cc3)c2c(=O)[nH]1,i
O=C(CCC(=O)c1ccc(Cl)cc1)OC1CCCCC1=O (configuration not stated),i
COc1ccc(-c2nc(C3CC3)nc3c2CN([S+](=O)([O-])c2ccccc2)CC3)cc1,i
CCCc1cc(-c2nc3c([nH]2)CC(c2ccccc2OC)CNC3=O)on1 (configuration not stated),i
O=CNc1cccc(O)c1,i
O=C(Nc1ccc(Br)cc1)c1cnc(-c2ccc(F)cc2)nc1-c1ccncc1,i
COc1ccc(-c2cc3c(nc2OC)nc(CC2CC2)n3C)cc1,35.5µM*

# Screening data (PubChem BioAssay)
